# Screening results as filed in PubChem.
# Hits are enriched below; roughly 1.2% of the tested compounds scored in any of these assays.
# GSH bead fluor: compound fluorescence on glutathione beads, profiling panel, artefact control, biophysical, 488/530 nm, flow cytometry. GSH beads flow cytometry, compound fluorescence 488/530 nm; stronger effect = higher value. fluorescence (KMESF) at 10 µM. actives 0.25% (n = 190,000); in the data active = fluorescence above about 89;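 note: glutathione beads carrying GST-tagged Bcl family fusion proteins plus one bare bead set; values are compound well signal with DMSO vehicle wells as background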
# RGS16-Gao HTS: modulators of RGS16 binding to Galphao, primary screen, biochemical, human proteins, multiplexed bead flow cytometry. bead-based flow cytometry RGS16-Galphao binding, fluorescence; actives lie on both sides. binding response (% of control), % at 10 µM. actives 0.38% (n = 220,000). AID 1441, 2008;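 note: Galphao activated by GDP with aluminum fluoride before binding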
# Target sequence (O15492 whole entry, looked up): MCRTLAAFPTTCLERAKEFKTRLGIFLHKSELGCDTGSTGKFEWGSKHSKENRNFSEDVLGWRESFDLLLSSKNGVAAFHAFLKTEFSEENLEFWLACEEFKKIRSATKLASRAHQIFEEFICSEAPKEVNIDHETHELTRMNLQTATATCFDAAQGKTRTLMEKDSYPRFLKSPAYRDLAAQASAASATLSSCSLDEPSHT
# Target sequence (P09471 whole entry, looked up): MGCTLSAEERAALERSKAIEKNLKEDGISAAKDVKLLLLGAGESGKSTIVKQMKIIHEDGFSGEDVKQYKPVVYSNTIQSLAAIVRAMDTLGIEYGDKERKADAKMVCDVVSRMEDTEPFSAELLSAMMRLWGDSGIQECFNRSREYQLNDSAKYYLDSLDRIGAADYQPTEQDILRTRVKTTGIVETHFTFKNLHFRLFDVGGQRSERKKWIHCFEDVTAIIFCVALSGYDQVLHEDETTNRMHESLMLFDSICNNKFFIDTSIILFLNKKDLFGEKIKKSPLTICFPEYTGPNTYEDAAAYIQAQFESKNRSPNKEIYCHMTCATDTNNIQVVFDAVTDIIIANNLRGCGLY
# RGS4-Gao reg: modulators of RGS4 binding to Galphao, primary screen, biochemical, multiplexed bead flow cytometry; binding response (% of control), % at 10 µM; actives lie on both sides; AID 1415, 2008; actives 0.33% (n = 220,000); Guanine nucleotide-binding protein G(o) subunit alpha (Homo sapiens), P09471; in the data active = binding response below about 49% or above about 150%; inactive = in between;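 note: fluorescent Galphao activated with aluminum fluoride binding bead-coupled RGS4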
# Target sequence (P09471 whole entry, looked up): as above
# Avidin bead fluor: green autofluorescence of compounds with avidin beads – biophysical, 488/530 nm, flow cytometry, artefact control, profiling panel | compound fluorescence 488/530 nm; stronger effect = higher value | fluorescence (KMESF) at 10 µM | actives 0.38% (n = 220,000) | AID 1775, 2009; in the data active = fluorescence above about 47
# RGS7-Gao: RGS7-Galphao binding modulators, primary screen, biochemical, multiplexed bead flow cytometry; Guanine nucleotide-binding protein G(o) subunit alpha (Homo sapiens), P09471; actives lie on both sides; binding response (% of control), % at 10 µM; actives 0.35% (n = 220,000); AID 1439, 2008; in the data active = binding response below about 49% or above about 150%; inconclusive = no clear call, values can overlap the other calls; inactive = in between;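 note: fluorescent Galphao held in activated GDP-AlF4 state binding bead-coupled RGS7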
# RGS8-Gao: RGS8-Galphao binding modulators, primary screen, biochemical, multiplexed bead flow cytometry; Guanine nucleotide-binding protein G(o) subunit alpha (Homo sapiens), P09471; actives lie on both sides; response (percent of control binding), % at 10 µM; actives 0.34% (n = 220,000); AID 1423, 2008; in the data active = response below about 60% or above about 140%; inactive = in between;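 note: Galphao activated as the GDP aluminium fluoride complex binding bead-coupled RGS8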
# RGS4-Gao HTS: modulators of RGS–Galpha-o binding, primary screen, biochemical, multiplexed beads, flow cytometry, RGS4/7/8/16/19; actives 99% (n = 1,600); multiplexed bead flow cytometry; RGS4–Galpha-o binding response, % at 10 µM; shares compounds with RGS16-Gao HTS;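 note: fluorescently labeled Galpha-o bound to GDP with aluminium fluoride binding biotinylated RGS beads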
# Biotin-avidin: disruption of biotin probe capture by avidin, counter-screen for RGS protein interaction modulators, biochemical, flow cytometry, bead-based. shares compounds with RGS16-Gao HTS. streptavidin beads, fluorescein-biotin binding. inhibition, % at 10 µM. 1,700 tested, under 10 active;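 active = inhibition above 50%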;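 note: median green fluorescence of gated singlet beads compared with DMSO control wells; 0% = DMSO wells and 100% = complete loss of bead fluorescence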
# RGS8-Gao single: RGS8-Galphao binding modulators, confirmation, biochemical, multiplexed bead flow cytometry, single concentration; binding response (% of control), % at 10 µM; shares compounds with RGS16-Gao HTS; actives 3% (n = 1,700); AID 1836, 2009; bead-based flow cytometry RGS8-Galphao binding, fluorescence; actives lie on both sides; in the data active = binding response below about 72% or above about 130%; inactive = in between;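 note: Galphao activated as GDP AlF4 complex before binding bead RGS8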
# RGS7-Gao single: RGS7-Galphao binding modulators, confirmation, biochemical, multiplexed bead flow cytometry, single concentration. shares compounds with RGS16-Gao HTS. bead-based flow cytometry RGS7-Galphao binding; actives lie on both sides. response (percent of control binding), % at 10 µM. actives 7.8% (n = 1,700). AID 1837, 2009; in the data active = response below about 75% or above about 130%; inactive = in between;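 note: fluorescent Galphao activated with GDP and aluminum fluoride binding bead-coupled RGS7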
# RGS16-Gao conf: modulators of RGS16-Galphao protein binding, confirmation, biochemical, single concentration, multiplexed bead flow cytometry. response (% of control binding), % at 10 µM. shares compounds with RGS16-Gao HTS. actives 4% (n = 1,700). bead-based flow cytometry; actives lie on both sides. AID 1838, 2009; in the data active = response below about 74% or above about 130%; inactive = in between;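 note: Galphao activated as the GDP aluminium fluoride complex binding bead-coupled RGS16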
# RGS4-Gao confirm: modulators of RGS4-Galphao protein binding, confirmation, biochemical, single concentration, multiplexed bead flow cytometry. actives 4% (n = 1,700). shares compounds with RGS16-Gao HTS. actives lie on both sides. AID 1840, 2009. binding response (% of control), % at 10 µM; in the data active = binding response below about 74% or above about 130%; inactive = in between
# RGS19-Gao single: regulators of RGS19-Galphao binding, confirmation, biochemical, single point, multiplexed bead flow cytometry | bead-based flow cytometry RGS19-Galphao binding; actives lie on both sides | response (percent of control binding), % at 10 µM | shares compounds with RGS16-Gao HTS | AID 1841, 2009 | actives 5% (n = 1,700); in the data active = response below about 50% or above about 160%; inactive = in between;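 note: 100% = no compound control and 0% = blank background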
# The depositor's hits bear a star; i = inactive; u = inconclusive; x = not tested or not shown; [ ] = remark or other dose. Unless noted, the rule behind the calls is not given here.
SMILES,GSH bead fluor,RGS16-Gao HTS,RGS4-Gao reg,Avidin bead fluor,RGS7-Gao,RGS8-Gao,Biotin-avidin,RGS8-Gao single,RGS7-Gao single,RGS16-Gao conf,RGS4-Gao confirm,RGS19-Gao single,others
Cc1[nH]c(C)c2c(=O)[nH]ncc12,x,96,96,8,u,98,x,x,x,x,x,x,
Cn1cc(-c2nnnn2-c2ccc(Cl)cc2)c(=O)c2ccccc21,29,357,130,1,124,144*[activator],0,101,96,104,100,97,RGS4-Gao HTS=130*
CCN(CC)c1ccc(N2C(=O)/C(=C\c3cccs3)SC2=S)cc1,27,x,x,x,x,x,1,95,90,93,93,109,
O=c1c2ccccc2c2ccccc2c(=O)n1Cc1ccco1,19,108,101,34,102,103,x,x,x,x,x,x,
Cc1ccc(S(=O)(=O)Nc2nc(C)cc(NN)n2)cc1,x,99,97,6,u,100,x,x,x,x,x,x,
O=C(CCc1nc2ccccc2c(=O)[nH]1)Nc1ccc(Cl)c(Cl)c1,4,9.1*,86,7,86,69,2,102,102,101,98,107,RGS4-Gao HTS=86*
FC(F)(F)c1ccc(Cl)c(-n2c(-c3cc(C4CC4)[nH]n3)n[nH]c2=S)c1,x,99,100,3,u,100,x,x,x,x,x,x,
Cc1ccc(NCc2nnc(SCC(=O)O)n2Cc2ccccc2)cc1Cl,11,102,102,10,104,99,x,x,x,x,x,x,
COc1ccccc1NC(=O)CN(c1ccc([N+](=O)[O-])cc1)S(=O)(=O)c1ccccc1,15,185*[activator],113,6,79,85,-2,99,98,102,101,102,RGS4-Gao HTS=113*
O=C(COc1ccc(/C=N/NC(=O)c2cc3ccccc3o2)cc1Cl)Nc1ccccc1,116*,i,373*[activator],49*,218*[activator],225*[activator],0,100,96,100,91,166*[activator],
Fc1ccccc1N1CC(c2ccccc2)C(c2cccs2)=N1 (configuration not stated),34,-9,21*,-1,15*,9.2*,0,98,96,93,96,70,
COCCNc1ccnc2c(Cl)cccc12,26,77,99,4,104,96,x,x,x,x,x,x,
CCn1c(SCC(=O)Nc2nnc(C)s2)nnc1-c1ccncc1,16,x,x,x,x,x,-1,100,96,96,99,91,
CN(C(=O)c1ccc(OC2CCN(CCc3ccccc3)CC2)cc1)C1CCCCC1,13,105,101,11,103,101,x,x,x,x,x,x,
COc1cccc(C(=O)NCCOc2cc(C)cc(C)c2)c1,7,56,91,3,98,81,-1,101,95,100,98,119,
CC(C)C(NS(=O)(=O)c1cccc2nsnc12)C(=O)Nc1nc2ccc(Cl)cc2s1 (configuration not stated),20,103,100,9,104,101,x,x,x,x,x,x,
CC(C)CC(NC(=O)C(NC(=O)C(Cc1ccc(OCc2ccccc2)cc1)NC(=O)OC(C)(C)C)C(C)C)C(N)=O (configuration not stated),13,183*[activator],104,10,108,116,-1,101,93,100,98,95,RGS4-Gao HTS=104*
Cc1ccc(NC(=O)CSc2nc(C)c(Cc3ccccc3)c(=O)[nH]2)cc1,16,15*,29*,1,22*,17*,0,99,102,102,102,104,
Cc1cc(NC(=O)c2ccccc2)nc(C)n1,x,174,174*[activator],4,u,150*[activator],0,104,105,105,104,100,
Cc1cc(N)nc(C)c1C#N,20,100,100,10,98,100,x,x,x,x,x,x,
Cc1ccc(C(=O)c2cc([N+](=O)[O-])ccc2N2CCOCC2)cc1,7,21*,92,6,89,85,5,101,99,99,99,104,RGS4-Gao HTS=92*
O=C(CCl)Nc1cc(S(=O)(=O)N2CCOCC2)ccc1N1CCOCC1,12,96,96,11,u,96,x,x,x,x,x,x,
COc1ccc(S(=O)(=O)Nc2ccc(NC(C)=O)cc2)cc1[N+](=O)[O-],13,96,100,7,98,96,x,x,x,x,x,x,
COc1ccccc1N1CCN(C(=O)CSc2nc(N)cc(=O)[nH]2)CC1,12,113,88,201*,277*[activator],89,1,104,106,106,105,129,RGS4-Gao HTS=88*
COc1ccccc1NC(=O)Cn1nnc(-c2ccccc2NC(=O)c2cnccn2)n1,8,138,102,17,101,115,x,x,x,x,x,x,
Cc1nn(-c2ccccc2)c2nc(-c3cccs3)cc(C(=O)NN)c12,11,102,115,82*,198*[activator],96,-1,102,103,100,102,108,RGS4-Gao HTS=115*
